Measured values: PubChem BioAssay (EPA / NIEHS)
Values joined by “and” are separate entries in the source; they are usually repeats but may differ in a detail not shown here. Equal values may be shown once. Records with an inconclusive call do not appear. Some compounds were tested as several samples or in several runs, with calls that do not always agree. Active and inactive are the calls of the source. Rule for the calls, unless noted: active = hit-call score of the fitted dose curve at least 0.9, where 1 is the maximum; inactive = score below 0.9.

How the values were obtained:
[1] = CCTE_Shafer_MEA_acute_burst_percentage_mean: CCTE's Neural Acute Assay for Percentage of Spikes in a Burst, Shafer Lab (AID 2284017);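 for AC50: curve fitted for loss of signal so potency reflects decreased burst percentage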
Outline: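 Well-level mean burst percentage from a 40-min recording after compound (0.03-40 uM) expressed as percent change from a 40-min baseline at 37C. Cultures: primary rat cortical neurons on MEA, dosed on DIV 13 or 15; fitted downward relative to DMSO.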

[2] = CCTE_Shafer_MEA_acute_burst_percentage_std: CCTE's Neural Acute Assay for Standard Deviation of Burst Percentage, Shafer Lab (AID 2284018);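 note: fitted in the negative direction so actives lower burst percentage SD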
Outline: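 Value is percent change from baseline in the across-electrode SD of spikes-in-bursts percentage, wells with >/= 10 active electrodes. Acute 40-min exposure to 0.03-40 uM on DIV 13 or 15 rat cortical cultures, recorded at 37 C after 40-min baseline.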

[3] = CCTE_Shafer_MEA_acute_per_network_burst_spike_number_std: CCTE's Neural Acute Assay for Standard Deviation of Number of Spikes in a Network Burst, Shafer Lab (AID 2284020);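 note: fitted for decrease in spike-number SD versus DMSO so actives lower it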
Outline: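 Spontaneous network activity of primary rat cortical neurons is recorded extracellularly before and after a 40-min compound exposure (0.03-40 uM) at 37 C. The endpoint is the well's percent change in burst spike-number SD.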

[4] = CCTE_Shafer_MEA_acute_per_network_burst_electrodes_number_mean: CCTE's Neural Acute Assay for Mean Number of Electrodes in a Network Burst, Shafer Lab (AID 2284021);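 note: curves fitted for decreases only so hits reduce electrodes per burst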
Outline: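 Percent change from baseline in average electrode count per network burst, rat cortical cultures on 48-well MEAs; 40-min recordings each side of exposure, DIV 13 or 15; threshold 8x rms noise; DMSO as negative control.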

[5] = CCTE_Shafer_MEA_acute_network_burst_percentage: CCTE's Neural Acute Assay for Percentage of Network Bursts, Shafer Lab (AID 2284022);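 note: curves fitted for loss so actives lower network burst percentage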
Outline: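 On DIV 13 or 15, at least three wells of rat cortical neurons per compound are dosed at 0.03-40 uM. Spontaneous firing is detected at 8x rms noise for 40 min before and after dosing at 37 C. The percent change in network-burst spike share is reported.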

[6] = CCTE_Shafer_MEA_acute_cross_correlation_area: CCTE's Neural Acute Assay for Area of Cross Correlation, Shafer Lab (AID 2284024);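 note: area under pooled inter-electrode spike cross-correlation near zero lag as percent change from own baseline; curves fitted for loss of cross-correlation area so actives lower synchrony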
Outline: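 Extracellular recordings from cultured rat cortical neurons measure network synchrony as cross-correlation area; each well's post-compound value (0.03-40 uM, 40 min) is compared with its own 40 min baseline to give percent change.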

[7] = CCTE_Shafer_MEA_acute_cross_correlation_HWHM: CCTE's Neural Acute Assay for Cross Correlation at Half Width at Half Maximum, Shafer Lab (AID 2284026);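 note: percent change per well from pre-dose baseline in spike cross-correlogram half width; hits are a decrease in cross-correlogram half width relative to DMSO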
Outline: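 Percent change in cross-correlogram half width at half maximum, narrower meaning more synchrony, was derived per well from paired 40-min recordings before and during exposure to 0.03-40 uM compound in rat cortical cultures at 37 C.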

[8] = CCTE_Shafer_MEA_acute_synchrony_index: CCTE's Neural Acute Assay for Synchrony, Shafer Lab (AID 2284027);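 note: network synchrony index of spontaneous spiking in primary rat cortical neurons on MEAs; fitted for loss of signal so actives lower synchrony relative to DMSO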
Outline: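 Spontaneous firing of mature rat cortical networks is captured extracellularly on microelectrode arrays at 37 C, with wells needing ≥10 active electrodes. Each compound (0.03-40 uM) is judged by the change in synchrony index from baseline over 40 min.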

[9] = CCTE_Shafer_MEA_dev_per_burst_spike_percent: CCTE's Neural Network Formation Assay for Percent of Spikes in a Burst, Shafer Lab (AID 2284032);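 for AC50: fitted as a decrease in burst spike percentage below DMSO baseline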
Outline: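 Rat primary cortical neurons on 16-electrode MEA wells, dosed from plating day 0 for 12 days with renewal on DIV 5 and 9; spikes-in-bursts percentage averaged over bursting electrodes, collapsed as AUC across days 5, 7, 9, 12; loss direction versus DMSO.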

[10] = CCTE_Deisenroth_AIME_384WELL_CTox_Active: Cytotoxicity Assessment (CTOX) in CCTE's 384-well Estrogen Receptor Transactivation Assay with AIME metabolic competence (metabolism positive), Deisenroth Lab (AID 2284037; active = hit-call score of the fitted dose curve at least 0.9, where 1 is the maximum;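 note: activity means signal loss indicating cell death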)
Outline: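 Cytotoxicity in VM7Luc4E2 breast cells, 24 hour, measured as protease-substrate fluorescence loss, after 2-hour metabolic conditioning with induced rat hepatic S9 in alginate microspheres. Concentrations 0.002 - 200 uM, 10 points, bidirectional fitting.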

[11] = CCTE_Deisenroth_AIME_384WELL_CTox_Inactive: Cytotoxicity Assessment (CTOX) in CCTE's 384-well Estrogen Receptor Transactivation Assay without AIME metabolic competence (metabolism negative), Deisenroth Lab (AID 2284039; active = hit-call score of the fitted dose curve at least 0.9, where 1 is the maximum;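 note: cell viability via live-cell protease substrate cleaved to fluorescent probe; cells exposed 24 h to medium preincubated 2 h with alginate-water beads without S9; loss of fluorescence signal means loss of viability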)
Outline: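 Fluorescent protease-substrate viability readout after 24 h exposure of VM7Luc4E2 cells to conditioned medium. Chemicals (0.002–200 uM) first sat 2 h over alginate-water beads, no S9. Data fitted bidirectionally, loss of signal meaning viability loss.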

[12] = CCTE_Shafer_MEA_dev_active_electrodes_number: CCTE's Neural Network Formation Assay for Number of Active Electrodes, Shafer Lab (AID 2284040; active = hit-call score of the fitted dose curve at least 0.9, where 1 is the maximum;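 for AC50: potency for loss of active electrodes versus DMSO so lower counts are hits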)
Outline: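 Rat cortical primary cultures, 1.5 x 10^5 cells/well, PEI-coated MEA, laminin drop. Continuous exposure DIV 0–12; full media/compound change DIV 5, 9. Readout: electrodes with mean firing ≥5 spikes/min; AUC across days; loss vs DMSO.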

[13] = biological target: Estrogen receptor (Homo sapiens) (UniProt P03372); assay: CCTE_Deisenroth_AIME_384WELL_LUC_Shift: CCTE's 384-well Estrogen Receptor Transactivation Assay with AIME metabolic competence data shift (ERTA luciferase; difference in metabolism positive and negative), Deisenroth Lab (AID 2284041);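 note: shift is response with S9 minus without S9 so positive means metabolism raised ER signal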
Estrogen receptor (Homo sapiens), sequence (P03372 whole entry, looked up): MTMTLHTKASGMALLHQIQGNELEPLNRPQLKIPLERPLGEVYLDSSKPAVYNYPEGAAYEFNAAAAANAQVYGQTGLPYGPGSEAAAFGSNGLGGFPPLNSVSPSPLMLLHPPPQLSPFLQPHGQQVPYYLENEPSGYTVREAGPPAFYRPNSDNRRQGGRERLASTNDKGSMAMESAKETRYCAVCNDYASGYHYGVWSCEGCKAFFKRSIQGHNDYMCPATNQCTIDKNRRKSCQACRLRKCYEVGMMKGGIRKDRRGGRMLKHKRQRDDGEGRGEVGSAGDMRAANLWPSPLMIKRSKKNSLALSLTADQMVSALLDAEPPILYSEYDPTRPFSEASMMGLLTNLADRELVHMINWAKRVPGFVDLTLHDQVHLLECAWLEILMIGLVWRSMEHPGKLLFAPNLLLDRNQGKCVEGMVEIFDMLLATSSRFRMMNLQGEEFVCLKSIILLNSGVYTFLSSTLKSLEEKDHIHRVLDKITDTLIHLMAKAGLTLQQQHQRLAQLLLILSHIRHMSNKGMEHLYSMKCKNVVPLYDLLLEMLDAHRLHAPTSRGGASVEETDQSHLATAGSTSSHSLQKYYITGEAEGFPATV
Outline: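 Test chemicals (0.002–200 uM, 10-point) were pre-incubated 2 h with alginate microspheres containing phenobarbital/beta-naphthoflavone-induced male Sprague Dawley rat liver S9 or water, then medium was transferred to VM7Luc4E2 cells for 24 h luciferase readout; shift = S9-positive minus S9-negative normalized response.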

[14] = CCTE_Shafer_MEA_dev_burst_rate: CCTE's Neural Network Formation Assay for Burst Rate, Shafer Lab (AID 2284042);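 for AC50: potency for loss of burst rate below DMSO control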
Outline: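 Exposure ran continuously over 12 days of network development in rat cortical cultures, with compound refreshed during full media changes on DIV 5 and 9. Single-electrode bursts per recording time, well-mean over active electrodes, trapezoidal AUC across days 5–12, fitted downward relative to DMSO.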

[15] = biological target: Estrogen receptor (Homo sapiens) (UniProt P03372); assay: CCTE_Deisenroth_AIME_384WELL_LUC_Active: CCTE's 384-well Estrogen Receptor Transactivation Assay with AIME metabolic competence (ERTA luciferase; metabolism positive), Deisenroth Lab (AID 2284030; active = hit-call score of the fitted dose curve at least 0.9, where 1 is the maximum)
Outline: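 Estrogenic luciferase signal in VM7Luc4E2 cells is measured at 24 hour, after chemicals have been preconditioned 2 hours with PB/BNF-induced rat hepatic S9 in alginate. Gain of signal is fitted relative to 17beta-estradiol, across 0.002 - 200 uM.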

[16] = biological target: Estrogen receptor (Homo sapiens) (UniProt P03372); assay: CCTE_Deisenroth_AIME_384WELL_LUC_Inactive: CCTE's 384-well Estrogen Receptor Transactivation Assay without AIME metabolic competence (ERTA luciferase; metabolism negative), Deisenroth Lab (AID 2284038; active = hit-call score of the fitted dose curve at least 0.9, where 1 is the maximum;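 note: VM7Luc4E2 breast cells given medium preincubated 2 h with S9-free microspheres; hits raise estrogen receptor luciferase signal so potencies reflect agonists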)
Outline: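 Chemicals (10-point series, 0.002 - 200 uM) were incubated 2 hours with alginate-water microsphere lids lacking S9, then the conditioned medium was transferred to VM7Luc4E2 breast cells for 24 hour. Luciferase induction was read by bioluminescence, fitted upward relative to 17beta-estradiol.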

[17] = biological target: Estrogen receptor (Homo sapiens) (UniProt P03372); assay: CCTE_Deisenroth_AIME_96WELL_LUC_Active: CCTE's 96-well Estrogen Receptor Transactivation Assay with AIME metabolic competence (ERTA luciferase; metabolism positive), Deisenroth Lab (AID 2284023; active = hit-call score of the fitted dose curve at least 0.9, where 1 is the maximum)
Outline: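 Chemicals pre-incubated 2 h with alginate-immobilized phenobarbital/beta-naphthoflavone-induced male Sprague Dawley rat liver S9, then medium transferred to VM7Luc4E2 cells for 24 h luciferase read-out. 10-point series 0.002 - 200 uM; fitted relative to 17beta-estradiol.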

[18] = biological target: Estrogen receptor (Homo sapiens) (UniProt P03372); assay: CCTE_Deisenroth_AIME_96WELL_LUC_Inactive: CCTE's 96-well Estrogen Receptor Transactivation Assay without AIME metabolic competence (ERTA luciferase; metabolism negative), Deisenroth Lab (AID 2284025; active = hit-call score of the fitted dose curve at least 0.9, where 1 is the maximum)
Outline: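 VM7Luc4E2 breast cells, luciferase read 24 h after dosing with medium pre-incubated 2 h on alginate-water lids (metabolism negative). 10-point series 0.002–200 uM, single technical replicate, n≥4; fit relative to 17beta-estradiol.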

[19] = CCTE_Deisenroth_AIME_96WELL_CTox_Active: Cytotoxicity Assessment (CTOX) in CCTE's 96-well Estrogen Receptor Transactivation Assay with AIME metabolic competence (metabolism positive), Deisenroth Lab (AID 2284028; active = hit-call score of the fitted dose curve at least 0.9, where 1 is the maximum)
Outline: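 Chemicals (0.002–200 uM) were first incubated 2 h with alginate-immobilized phenobarbital/beta-naphthoflavone-induced male rat liver S9; conditioned medium then went onto VM7Luc4E2 cells for 24 h, with viability read by protease-substrate fluorescence, fitted bidirectionally.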

[20] = CCTE_Deisenroth_AIME_96WELL_CTox_Inactive: Cytotoxicity Assessment (CTOX) in CCTE's 96-well Estrogen Receptor Transactivation Assay without AIME metabolic competence (metabolism negative), Deisenroth Lab (AID 2284029; active = hit-call score of the fitted dose curve at least 0.9, where 1 is the maximum)
Outline: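 Chemicals (10-point series, 0.002-200 uM) were incubated 2 h with alginate-water microspheres lacking S9. The conditioned medium was then transferred onto VM7Luc4E2 cells for 24 h. Viability was measured by protease-substrate cleavage to a fluorescent probe, with loss of signal fitted bidirectionally; n≥4 experimental replicates.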

Measured: AC50

CC(C)Oc1cc(-n2nc(C(C)(C)C)oc2=O)c(Cl)cc1Cl
inactive: [1] | [2] | [3] | [4] | [5] | [6] | [7] | [8]

CC(C)(C)c1ccc(CSc2cnn(C(C)(C)C)c(=O)c2Cl)cc1
active: [1] 2.67 µM | [3] 2.12 µM | [4] 1.37 µM | [5] 3.29 µM | [6] 0.0277 µM | [7] 4.43 µM | [8] 3.24 µM | [9] 0.00382 µM | [10] 19.8 µM | [12] 0.0031 µM | [14] 4.9 nM
inactive: [2] | [11] | [13]

CC1COC(Cn2cncn2)(c2ccc(Oc3ccc(Cl)cc3)cc2Cl)O1 (stereo not drawn)
active: [1] 4.77 µM | [2] 36.6 µM | [3] 3.5 µM | [7] 4.15 µM | [8] 11.5 µM
inactive: [4] | [5] | [6]

COC(=O)N(OC)c1ccccc1COc1ccn(-c2ccc(Cl)cc2)n1
active: [1] 0.976 µM | [2] 0.0765 µM | [5] 0.113 µM | [6] 0.0374 µM | [7] 1.62 µM | [8] 1.73 µM | [9] 184 nM and 27 nM | [10] 2.68 µM | [11] 19.8 µM | [12] 77 nM and 13.7 nM | [14] 91.4 nM
inactive: [3] | [4] | [15] | [16] | [13] | [14]

COc1ccc(C(c2ccc(OC)cc2)C(Cl)(Cl)Cl)cc1
active: [1] 19.9 µM | [4] 6.83 µM | [5] 19.9 µM | [17] 1.1 µM | [18] 3.77 µM | [8] 27.4 µM | [19] 102 µM | [20] 72.4 µM | [9] 4.51 µM | [12] 6.74 µM
inactive: [2] | [3] | [6] | [7] | [14]

CON(C)C(=O)Nc1ccc(Cl)c(Cl)c1
inactive: [3] | [4] | [5] | [6]
active: [1] 8.54 µM | [2] 0.649 µM | [7] 6.23 µM | [8] 6.56 µM

O=C(O)c1nc(Cl)ccc1Cl
inactive: [1] | [2] | [3] | [4] | [5] | [6] | [7] | [8] | [15] | [16] | [13]

COC(=O)C(C)Oc1ccc(Oc2ccc(Cl)cc2Cl)cc1 (stereo not drawn)
inactive: [2] | [3] | [4] | [6]
active: [1] 20 µM | [5] 25.7 µM | [7] 11.7 µM | [8] 20 µM

CCCCNC(=O)OCC#CI
inactive: [2] | [6] | [13]
active: [1] 20 µM | [3] 6.46 µM | [4] 20 µM | [5] 37.1 µM | [7] 31.7 µM | [8] 15.5 µM | [9] 3.25 µM and 1.37 µM | [10] 145 µM | [11] 124 µM | [12] 3.93 µM and 1.81 µM | [14] 3.94 µM and 1.33 µM

COP(N)(=O)SC (stereo not drawn)
not listed: [10] | [11] | [17] | [18] | [19] | [20]
inactive: all other assays above

Fc1ccc(Oc2ccnc3cc(Cl)cc(Cl)c23)cc1
inactive: [1] | [2] | [3] | [4] | [5] | [6] | [7] | [8]

OC(c1ccc(Cl)cc1)(c1cncnc1)c1ccccc1Cl (stereo not drawn)
active: [1] 2.9 µM | [3] 2.84 µM | [4] 2.52 µM | [5] 6.61 µM | [6] 0.761 µM | [7] 4.34 µM | [8] 3.05 µM
inactive: [2]

Cc1c(F)c(F)c(COC(=O)C2C(/C=C(\Cl)C(F)(F)F)C2(C)C)c(F)c1F (stereo not drawn)
active: [1] 0.24 µM | [3] 0.0979 µM | [4] 0.145 µM | [5] 0.567 µM | [6] 0.0953 µM | [7] 28.1 µM | [8] 0.433 µM | [9] 1.83 µM | [12] 10 µM | [14] 716 nM
inactive: [2] | [15] | [16] | [11] | [13]
